Only a selection was taken, and hits are over-represented in it overall.
TbPYK inhibitor – qHTS of Trypanosoma Brucei Inhibitors; pyruvate kinase (Trypanosoma brucei), Q57TT1; TbPYK enzyme, Kinase-Glo Plus ATP luminescence, 45 min; Potency, µM (titrated, usually from 76.8 µM), inactives show top-dose activity, negative = inhibition, most hits filed as inhibitors; 0.12% of 410,000 active; also: potency is read from the fitted curve at half-maximal effect; % is scaled to controls: 0 for no effect and ±100 for the full control effect; nearly all actives have a fitted effect of over 50% in size
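Readout: single end-point luminescence (Kinase-Glo Plus, 10 min). Reaction conditions were TbPYK/substrate plus 130 uM ADP, 45 min at RT, pH 7.2 TEA buffer. No-enzyme wells served as controls, and data were normalized before concentration-response fitting.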
LmPK inhibitor – qHTS Assay for Inhibitors of Leishmania Mexicana Pyruvate Kinase (LmPK); Potency, µM (doses to about 57.5 µM), without a hit: top-dose activity change, negative = inhibition, usual class: inhibitors; purified LmPK, Kinase-Glo ATP luminescence, 1 h; 0.37% of 290,000 active; Q27686; also: potency is read from the fitted curve at half-maximal effect; % is scaled to controls: 0 for no effect and ±100 for the full control effect
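0.1 nM LmPK, 0.5 mM PEP, 0.1 mM ADP; 50 mM imidazole pH 7.2, 7 mM MgCl2, 50 mM KCl; 1 h RT. Kinase-Glo luminescence readout, normalized to no-enzyme (full inhibition) and uninhibited wells.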
FBPA Giardia inh – qHTS Assay for Inhibitors of Fructose-1,6-bisphosphate Aldolase from Giardia Lamblia; purified Giardia FBPA; AID 2451, 2010; 0.71% of 290,000 active; Potency, µM (doses to about 59.6 µM), for the others: at the highest dose activity, negative = inhibition, most hits filed as inhibitors; also: potency is read from the fitted curve at half-maximal effect; % is scaled to controls: 0 for no effect and ±100 for the full control effect; nearly all actives have a fitted effect of over 55% in size
Target sequence (A8B2U2 whole entry, looked up): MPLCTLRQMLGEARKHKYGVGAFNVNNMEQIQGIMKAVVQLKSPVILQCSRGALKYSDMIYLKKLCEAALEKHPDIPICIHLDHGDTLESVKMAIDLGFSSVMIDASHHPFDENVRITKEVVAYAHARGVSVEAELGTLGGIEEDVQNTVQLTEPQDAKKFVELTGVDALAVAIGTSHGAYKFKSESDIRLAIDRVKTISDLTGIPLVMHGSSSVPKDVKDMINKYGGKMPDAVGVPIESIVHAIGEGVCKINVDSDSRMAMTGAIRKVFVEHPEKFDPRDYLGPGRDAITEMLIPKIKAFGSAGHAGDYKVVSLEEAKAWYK
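40 nM FBPA preincubated 10 min at RT with compound (up to 57.5 uM final), then substrate plus GAPDH/TPI/NAD/arsenate coupling and diaphorase/resazurin added. Fluorescence read after 20 min at RT, 525/598 nm.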
Sm TGR inh – qHTS Assay for the Inhibitors of Schistosoma Mansoni Peroxiredoxins; purified TGR, DTNB reduction, TNB absorbance 405 nm; Potency, µM (titrated, usually from 114 µM), for the others: at the top dose activity change, negative = inhibition, most hits filed as inhibitors; 3% of 360,000 active; also: potency is read from the fitted curve at half-maximal effect; % is scaled to controls: 0 for no effect and ±100 for the full control effect; nearly all actives have a fitted effect of over 60% in size
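Kinetic colorimetric format: TGR-catalysed, NADPH-driven DTNB reduction monitored via TNB absorbance. Enzyme dispensed at 20 nM; compound exposure 15 min at room temperature before reaction start.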
Shiga inhibitor – A qHTS for Small Molecule Inhibitors of Shiga Toxin; 9.2% of 290,000 active; inhibition, % at 38.7 µM; Vero cells, Shiga toxin protein synthesis inhibition reporter; AID 2315, 2010; in the data active = inhibition mostly above about 28%, no sharp cut-off; inactive = mostly below about 43%; also: 0% is about no effect
CHX counter – Cycloheximide Counterscreen for Small Molecule Inhibitors of Shiga Toxin. AID 2314, 2010. cell reporter, cycloheximide protein synthesis inhibition counterscreen. max response, %. 12% of 300,000 active; in the data active = max response mostly above about 13%, no sharp cut-off; inactive = mostly below about 14%; also: read at 38.3 µM for the half of the compounds with a filed dose; 0% is about no effect
The depositor's hits bear a star; ? = inconclusive; nt = no result given. Unless noted, calls follow the shape of the dose curve; as a rule, active = well fitted curve in the direction sought with a large enough effect; inconclusive = small, poorly fitted or top-dose-only effect, or another doubt; inactive = no such curve, though single readings can be large; an effect the other way counts as inactive or inconclusive.

SMILES | TbPYK inhibitor | LmPK inhibitor | FBPA Giardia inh | Sm TGR inh | Shiga inhibitor | CHX counter
O=C(Cn1ccc2cc(S(=O)(=O)N3CCCCCC3)ccc21)NCc1ccccc1Cl | 0% | nt | nt | 2% | nt | nt
O=[N+]([O-])c1cc(S(=O)(=O)NCCN2CCOCC2)ccc1Sc1nnnn1-c1ccccc1 | -2% | 8% | -20% | 18µM* | 10 | 16*
C/C(=N\Nc1cccc(C(=O)O)c1)c1cc2ccccc2o1 | 1% | 0% | -3% | -10% | 198* | 71*
O=C(OCC#CCSc1nnc(-c2ccccc2)o1)c1cc2ccccc2o1 | -2% | 4% | 0% | -8% | -18 | -3
CNC(=O)c1csc(-c2ccncc2)n1 | nt | 4% | 6% | -8% | -6 | 10
O=C(COC(=O)CCNS(=O)(=O)c1ccccc1)Nc1ccc(OC(F)F)cc1 | -6% | nt | nt | -3% | nt | nt
Cc1ccccc1-n1ncc2c1CC(C)(C)CC2NC(=O)c1cn[nH]c1C (configuration not stated) | -4% | 5% | nt | 8% | -5 | -2
Cc1ccc(OC(C)C(=O)Nc2ccc3c(c2)n(C)c(=O)n3C)c(C)c1 (configuration not stated) | 0% | -1% | 12% | 6% | 1 | 0
Cc1ccc2c(CC(=O)Nc3c(C(=O)c4ccc(F)cc4)oc4ccccc34)coc2c1C | 0% | nt | nt | -4% | -3 | 5
CCOc1ccc(NC(=O)c2c(NC(=O)CNCCN3CCOCC3)sc3c2CCC3)cc1 | -9% | 6% | 15% | -3% | 5 | 12
O=C(O)c1ccc(-c2nnc(-c3ccccc3)o2)cc1 | -26% | 13µM* | -1% | 0% | 42* | 27*
COc1ccc(CN2COc3ccc4c(-c5ccccc5)cc(=O)oc4c3C2)cc1OC | -2% | nt | nt | -11% | nt | nt
COc1ccc(-c2cc3ccccc3oc2=O)cc1 | -1% | nt | nt | nt | nt | nt
O=c1c2ccccc2oc2ccc(Oc3ccccc3)cc12 | 1% | -5% | ? | -6% | 42* | 41*
O=C(NCCc1ccccc1)C1CCN(Cc2cc3ccccc3n2Cc2cccc(Cl)c2)CC1 | 3% | nt | nt | 3% | nt | nt
Cc1ccc(O)c(/C=N/NC(=O)CN2CCCC2)c1 | 6% | -1% | ? | 0% | 26 | -2
Cc1c(C(=O)Nc2ccc(Cl)cc2)c2ccccn2c1C(=O)c1ccc(F)cc1 | -8% | -8% | 5% | -2% | -8 | -5
Cc1cccc(Nc2nnc(-c3ccc(C)c(S(=O)(=O)N4CCOCC4)c3)c3ccccc23)c1 | 1% | nt | nt | -3% | nt | nt
N=c1ccn2c(n1)OC1C(O)[C@@H](CO)O[C@H]12 (some centres not stated) | nt | nt | nt | nt | 16 | 17
CC(=O)N1CCCc2cc(S(=O)(=O)N3CCC(C(=O)NCc4ccc(N(C)C)cc4)CC3)ccc21 | -4% | nt | nt | 6% | nt | nt
O=C(Nc1ccc2c(c1)OCO2)N1CCN(c2cccc(C(F)(F)F)c2)CC1 | -2% | 1% | -6% | 2% | 27* | 12*
COc1ccccc1C(=O)Nc1cc2c(cc1C(=O)O)OCCCO2 | -5% | -1% | 21% | 7% | -7 | -6
Cc1cc(NC(=O)CSc2nnc(-c3ccc(Br)o3)n2Cc2ccccc2)no1 | 4% | -2% | 7% | -7% | -12 | 11
Cc1ccc(N=Cc2ccccc2O)cc1Cl | -8% | nt | nt | nt | nt | nt
NS(=O)(=O)c1ccc(O)c(NC(=O)c2ccc([N+](=O)[O-])cc2)c1 | 29% | 2% | -2% | nt | 68 | 22*
SMILES | TbPYK inhibitor | LmPK inhibitor | FBPA Giardia inh | Sm TGR inh | Shiga inhibitor | CHX counter
O=C(O)C1CC=CCC1C(=O)N1CC=C(c2ccccc2)CC1 (configuration not stated) | -15% | 0% | 0% | -32% | 44* | 29*
O=C(Nc1cccc([N+](=O)[O-])c1)c1ccc(CN2CCOCC2)cc1 | 3% | 6% | -5% | 3% | 85* | 39*
Cc1cc2n(n1)CCCN2C(=O)Nc1ccc(F)c(Cl)c1 | 3% | nt | nt | 8% | nt | nt
Fc1cc(NCc2ccccc2)nc(NCc2ccccc2)n1 | 3% | -2% | -6% | -10% | 60* | 53*
Cc1ccc(-c2cnc3ccccc3n2)cc1C | -11% | ? | 6% | 2% | 63* | 28*
Cc1ccc2c(c1)Oc1ccc(NC(=O)CCl)cc1C(=O)N2 | -6% | 1% | 3% | 11µM* | -16 | 13
c1ccn2c(SCc3cn4ccsc4n3)nnc2c1 | -6% | -7% | -1% | 5% | 54* | 40*
Cc1ccc(NC(=O)C(C)SCc2ccccc2)cc1 (configuration not stated) | -7% | 5% | 2% | -3% | 82* | 30*
O=C(Nc1ccccc1)OC1CCS(=O)(=O)C1 (configuration not stated) | 2% | 0% | 5% | 7% | -13 | -3
Cc1ccc(CSCCC(=O)NCCC2=CCCCC2)cc1 | -17% | 3% | 5% | 4% | 21 | 23*
O=C(CCn1c(=S)oc2ccccc21)Nc1ccc2c(c1)OCCO2 | 3% | 2% | -6% | 12% | 13 | 15*
O=[N+]([O-])c1cccc(/C=C/c2nc(C=Nc3ccc4ccccc4c3)c(O)o2)c1 | 2% | 1% | 0% | 1% | -8 | -1
Cc1ccccc1OCC(=O)O/N=C(\N)Cc1cccs1 | -2% | 2% | -2% | 3% | -12 | 1
CC1CCN(S(=O)(=O)c2ccc(NC(=O)Cc3ccc(S(=O)(=O)N4CCOCC4)s3)cc2)CC1 | -1% | nt | nt | 79µM* | nt | nt
CN(C)CCNc1nc(-c2ccco2)c2c(c1C#N)CC(C)(C)OC2 | 4% | 1% | 0% | -2% | -14 | -4
N#Cc1c(N)n(C2OC(CO)C(O)C2O)c2ncnc(N)c12 (configuration not stated) | -7% | nt | nt | nt | nt | nt
CC(C)(C)C(=O)NC(=S)Nc1cccc(C(=O)O)c1 | -3% | 1% | -5% | 15% | 84* | 45*
CSc1ccccc1OCc1cc(C(=O)N2CCN(c3ncccn3)CC2)no1 | -2% | -1% | nt | 40µM* | -20 | 0
CCOc1ccc(C(=O)C(CCC(CN(C)C)C(=O)c2ccc(OCC)cc2)CN(C)C)cc1 (configuration not stated) | 0% | 4% | -11% | 16µM* | -16 | -10
Cc1c(Cl)cccc1-n1c(CCC(=O)O)ccc1-c1cccs1 | -8% | nt | nt | 40µM* | nt | nt
COC(=O)[C@@H]1C[C@@]2(O)[C@@H](O)[C@@H](O)[C@@H](O)C[C@H]2N1CC1CC1 | nt | nt | -3% | nt | nt | nt

Screening results from PubChem.
